# Records with an inconclusive call do not appear. A call without a number means that no potency is given here. Active and inactive are the calls of the source. The call rests on the fitted dose curve; in most records, active means well fitted cell-killing curve with a large enough effect; inconclusive means small, poorly fitted or top-dose-only effect; inactive means flat fitted curve, though single readings scatter.
# Test: qHTS of pediatric cancer cell lines to identify multiple opportunities for drug repurposing: Primary screen for Rh18 cells (AID 1347102); further: nearly all actives have a fitted effect of over 65% in size
# Settings: Rh18 rhabdomyosarcoma viability, CellTiter-Glo luminescence, 48 h; series mostly up to 46 µM
# Outline: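 Viability after 48 h compound treatment at 37C, 500-1,000 cells/well, read as ATP luminescence with CellTiter-Glo. Primary screens used 11-point (MIPE, 0.78 nM-46 µM) or 8-point (NPC, 0.59 nM-46 µM) final concentrations; follow-up screens used 11-point dilutions.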
# Potency means the concentration at half of the fitted maximal effect.
row,Structure (SMILES),Potency
1,CCN(CC)C(=O)[C@@H]1C=C2c3cccc4[nH]cc(c34)C[C@H]2N(C)C1,inactive
2,O=C1c2ccccc2C(=O)C1C(=O)C(c1ccccc1)c1ccccc1,inactive
3,C[C@]12Cc3cn[nH]c3C[C@@H]1CC[C@@H]1[C@@H]2CC[C@@]2(C)[C@H]1CC[C@]2(C)O,inactive
4,C[C@]12CCC(=O)C=C1CC[C@@H]1[C@H]3CC[C@](C)(O)[C@@]3(C)CC[C@@H]12,inactive
5,C[C@]12CC[C@H]3[C@@H](CC[C@@]45O[C@H]4C(O)=C(C#N)C[C@]35C)[C@H]1CC[C@H]2O,inactive
6,CC(Cc1ccccc1)N(C)Cc1ccco1 (stereo not drawn),inactive
7,COc1cccc2c1C(=O)c1c(O)c3c(c(O)c1C2=O)C[C@@](O)(C(=O)CO)CC3OC1CC(N2CCOC(OC)C2)C(O)C(C)O1 (stereo partly drawn),59.6 nM (active)
8,CCCCCCCCCC(=O)O[C@H]1CC[C@H]2[C@@H]3CCC4=CC(=O)CC[C@@H]4[C@H]3CC[C@]12C,inactive
